# Screening results as filed in PubChem.
# ELG1 DNA repair – ELG1-dependent DNA repair inhibition | AID 504467 | Potency, µM (doses to about 46.1 µM), hits mostly inhibitors | 330,000 compounds, 2.3% hits | HEK293T ELG1-luciferase reporter, luminescence, 16 h; DNA damage induced by 5-fluorouridine; note: nearly all actives have a fitted effect of over 55% in size
#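 Cells (2,000 per well) received 5-fluorouridine plus test compound or DMSO and were incubated 16 hr at 37 °C, 5% CO2. Luciferase activity was read by luminescence 30 min after ONE-Glo addition; signal suppression marked inhibition of damage-induced ELG1 function.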
# NPC1 prom act – NPC1 promoter activation. Huh7 NPC1 promoter luciferase reporter, 24 h. Potency, µM (top dose mostly 9.22 µM), actives largely listed as activators. 320,000 compounds, 2.4% hits. AID 485313; note: nearly all actives have a fitted effect of over 60% in size
#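 Luciferase expression driven by the NPC1 promoter was measured in stably transfected Huh7 cells after a 24 h compound incubation, using a luciferase reagent and a luminescence read.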
# FLuc modulator – firefly luciferase modulation, counter-screen for miR-21 project. P08659. purified FLuc, Km substrates, luminescence inhibition. Potency, µM (doses to about 57.5 µM), usual class: inhibitors. 360,000 compounds, 6.9% hits; note: nearly all actives have a fitted effect of over 55% in size
#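 Purified P. pyralis luciferase (10nM final) with 10uM D-luciferin and 10uM ATP (Km levels) in 50mM Tris acetate pH 7.5, 10mM Mg acetate, 0.01% Tween-20, 0.05% BSA; qHTS 6-point titration, ~60 µM downward; luminescence read.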
# ELG1 genotoxic – induces genotoxicity in HEK293T cells with luciferase-tagged ELG1. AID 504466. Potency, µM (titrated, usually from 46 µM), most hits filed as activators. HEK293T ELG1-luciferase reporter, luminescence, 16 h. 330,000 compounds, 1.3% hits; note: nearly all actives have a fitted effect of over 60% in size
#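 Luminescence read-out: rising ELG1-luciferase signal, reflecting elevated ELG1 protein under genetic stress, flags genotoxic compounds. Cells were treated for 16 hr at 37 °C before ONE-Glo detection.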
# Rab9 promoter act – activators of Rab9 promoter; Potency, µM (highest dose often 9.22 µM), most hits filed as activators; 320,000 compounds, 2.8% hits; Huh7 Rab9 promoter-luciferase reporter, luminescence, 24 h; note: nearly all actives have a fitted effect of over 60% in size
#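 Cell-based reporter: Huh7 stable for Rab9 promoter-driven luciferase, plated in reduced-serum medium with 10% FBS at 1500 cells/well, compound-treated 24 h at 37 °C, luminescence read after 10 min reagent.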
# SMN2 splice enh – enhancers of SMN2 splice variant expression | HEK293 SMN2-luciferase splicing reporter, luminescence, 30-36 h | Potency, µM (series often up to 46.1 µM), most hits filed as activators | 210,000 compounds, 2.8% hits; note: nearly all actives have a fitted effect of over 55% in size
#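 HEK293 cells carry an SMN2 […]–luciferase reporter in which exon 7 inclusion puts luciferase in frame. Cells were plated 10-12 h before compound addition, then incubated 30-36 h at 37C. ONE-Glo luminescence was read; sodium butyrate at 4.5 mM final served as control.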
# Hits are given with their value; 0 = inactive; ? = inconclusive; - = no result shown; [ ] = dose if it differs, or a comment. Compounds with a hit are over-represented: about 9.2% of the library has one in this group of screens. Calls come from the whole dose curve; as a rule, active = well fitted curve in the direction sought with a large enough effect; inconclusive = small, poorly fitted or top-dose-only effect, or another doubt; inactive = no such curve, though single readings can be large; an effect the other way counts as inactive or inconclusive.
SMILES,ELG1 DNA repair,NPC1 prom act,FLuc modulator,ELG1 genotoxic,Rab9 promoter act,SMN2 splice enh
COc1ccc(OCC(=O)Nc2sc3c(c2C(=O)NCC2CCCO2)CCC3)cc1 (stereo not given),16.4µM,0,0,0,0,0
Cc1cc2ccccc2c(=O)n1CC(=O)N(C)c1ccc(F)cc1,0,0,0,0,0,0
O=C(NCCc1ccccc1)c1cccc([N+](=O)[O-])c1,?,0,?,?,0,11.2µM
Cc1ccc(-c2noc(Cn3cc(S(=O)(=O)N4CCCC4)ccc3=O)n2)cc1,0,0,23.9µM,0,0,-
COc1ccc(C#Cc2ccc3c(=O)c4ccccc4n(C)c3c2)cc1,0,0,0,0,0,-
CCCNC(=S)Nc1ccc(F)cc1F,16.4µM,0,0,0,0,-
Cn1c(=NC(=O)c2ccccc2[N+](=O)[O-])sc2cccc(F)c21,?,0.56µM,0.6µM,?,0.5µM,-
Cc1nc2c3cnn(-c4ccc(C)c(C)c4)c3ncn2n1,?,2µM,6.75µM,?,2µM,11.2µM
O=[N+]([O-])c1ccc2nc(-c3ccccc3)oc2c1,?,2.8µM,9.5µM,?,3.2µM,11µM
COc1cc(C(=O)NC(=S)Nc2ccccc2[N+](=O)[O-])cc(OC)c1OC,6.5µM,0,0,0,0,0
CCCCn1c(N)c(N(CCC(C)C)C(=O)CSc2nncn2-c2ccccc2)c(=O)[nH]c1=O,0,0,0,0,0,-
Cc1scc(C(=O)N/N=C/c2ccsc2)c1C,?,?,2.1µM,10µM,2.8µM,18µM
CCN(CC)C(=O)c1cc2c(=O)c3cc(Cl)ccc3oc2nc1C,0,0,?,0,0[1.84 µM],0
CC(C)=NN/C(N)=N/C(=S)Nc1ccc(C)cc1,?,0,4.78µM,?,0,0
COC(=O)[C@@H](NC(=O)N1CCc2nc(-c3ccccc3)c3c(c2C1)CO[C@@H](C)C3)C(C)C,-,-,-,-,-,0[9.22 µM]
CSc1ccc(CN(C)C(=O)c2cc3ccccc3o2)cc1,0,0,17µM,0,0,-
Cc1cccc(/C(N)=N/OC(=O)N2CCOCC2)c1,0,0,17µM,0,0,0
CCOC(=O)Cc1c[nH]c(=S)[nH]c1=O,0,0,0,0,0,-
CCNc1c(NC(=O)c2cccs2)c(=O)oc2ccccc12,?,0,0,0,0,-
O=C(OC1CCOC1=O)C1CCN(S(=O)(=O)c2ccccc2)CC1 (stereo not given),?,0,0,0,0,-
CCCc1nc2ccccc2c(C(=O)OCC(=O)NC2CC2)c1CC,?,-,-,0,-,-
COc1ccc(OCc2cc(C(=O)N3CCN(C4CCCC4)CC3)no2)c(Cl)c1,?,3.2µM,21µM,?,?,-
CC1(C)CC(=O)c2sc(NC(=O)c3ccc4ncsc4c3)nc2C1,?,?,1.9µM,?,?,11µM
O=C(O)c1cccc(N/N=C/c2ccc(OC(F)(F)F)cc2)c1,?,?,0.067µM,?,0.032µM,-
COc1cc(OC)c(-c2nc(-c3ccncc3)no2)cc1OC,?,0,0,0,0,-
COc1ccc(-c2nc(SCC(=O)N(CC(C)C)c3c(N)n(Cc4ccccc4)c(=O)[nH]c3=O)n[nH]2)cc1,0,0,1.9µM,0,0,-
